This is part of a sample that, as a whole, favours compounds with a hit. Of some 79,000 tested, about 15% had one in any assay. The source made the active and inactive calls. Rule as the data show it: active = growth inhibition above about 70%; inactive = the rest.
Tests used:
[1] = NCI Yeast Anticancer Drug Screen. Data for the rad52 strain (AID 147);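 also: 0% = growth of vehicle-treated control cultures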; settings: S. cerevisiae rad52 mutant growth inhibition, hits give high values
Method in brief: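 Here a repair-compromised yeast strain receives each compound; its growth is then quantified and normalised to vehicle-only controls.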

[2] = NCI Yeast Anticancer Drug Screen. Data for the wt1 strain (AID 149);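 also: 0% = growth of vehicle-treated wt1 cultures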; settings: S. cerevisiae wt1 strain (SPY 50644) growth inhibition, hits give high values
Method in brief: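 Each compound is tested on wt1 yeast and the loss of growth versus vehicle gives the inhibition value.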

[3] = NCI Yeast Anticancer Drug Screen. Data for the rad50EPP+ strain (AID 151);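 also: 0% = growth of vehicle-treated control cultures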; settings: S. cerevisiae rad50 mutant strain, hits give high values
Method in brief: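 Read-out is yeast growth inhibition relative to vehicle; cells used were the rad50EPP+ strain.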

[4] = NCI Yeast Anticancer Drug Screen. Data for the mgt1 strain (AID 153); settings: S. cerevisiae mgt1 mutant growth inhibition, hits give high values
Method in brief: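 Measured: inhibition of mgt1 yeast growth by compound, normalized to vehicle-treated cultures.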

[5] = NCI Yeast Anticancer Drug Screen. Data for the rad50 strain (AID 155);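 also: 0% = growth of vehicle-only cultures of the same strain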; settings: S. cerevisiae rad50 strain growth inhibition, hits give high values
Method in brief: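 Vehicle-treated cultures provide the reference for the growth inhibition reported for compound-exposed, repair-deficient yeast.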

[6] = NCI Yeast Anticancer Drug Screen. Data for the mec2-1 strain (AID 157); settings: S. cerevisiae mec2-1 strain, hits give high values
Method in brief: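 Using mec2-1 yeast: add compound, measure growth, express inhibition versus vehicle-treated cultures.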

[7] = NCI Yeast Anticancer Drug Screen. Data for the rad14 strain (AID 159);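 also: 0% = growth of vehicle-treated control cultures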; settings: S. cerevisiae rad14 strain growth inhibition, hits give high values
Method in brief: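 Inhibition of growth is reported for a repair-deficient yeast mutant following compound treatment, calculated relative to cultures that received vehicle.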

[8] = NCI Yeast Anticancer Drug Screen. Data for the sgs1 mgt1 strain (AID 161);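 also: 0% = growth of cultures given vehicle only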; settings: S. cerevisiae sgs1 mgt1 strain, hits give high values
Method in brief: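 Yeast cells carrying a defined DNA-repair defect were exposed to test compounds. Growth inhibition was measured relative to vehicle-treated controls.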

[9] = NCI Yeast Anticancer Drug Screen. Data for the CLN2oe strain (AID 163);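 also: 0% = growth of vehicle-only control cultures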; settings: S. cerevisiae CLN2oe strain, hits give high values
Method in brief: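 Whole-cell yeast growth assay. A strain engineered for altered cell-cycle control received compound, and inhibition relative to vehicle-treated cultures was recorded.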

[10] = NCI Yeast Anticancer Drug Screen. Data for the cln2 rad14 strain (AID 165);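 also: 0% = growth equal to vehicle treated cultures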; settings: S. cerevisiae cln2 rad14 strain, hits give high values
Method in brief: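 Yeast strain cln2 rad14, bearing defects in cell cycle control and DNA repair, serves as the test system; values reflect growth inhibition compared with vehicle.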

[11] = NCI Yeast Anticancer Drug Screen. Data for the bub3 strain (AID 167); settings: S. cerevisiae bub3 mutant strain, hits give high values
Method in brief: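 Mutant yeast screening strain plus compound; vehicle-treated cultures serve as the 0% inhibition reference.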

[12] = NCI Yeast Anticancer Drug Screen. Data for the wt2 strain (AID 169); settings: S. cerevisiae wt2 strain growth inhibition, hits give high values
Method in brief: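 Treated yeast vs. vehicle-treated yeast: growth inhibition determined.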

[13] = NCI Yeast Anticancer Drug Screen. Data for the mlh1 strain (AID 171);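 also: 0% = growth of vehicle-treated control cultures of the same strain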; settings: S. cerevisiae mlh1 strain growth inhibition, hits give high values
Method in brief: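 A yeast strain with a defined genetic lesion serves as the test organism. Cultures receive compound or vehicle, and growth is measured.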

[14] = NCI Yeast Anticancer Drug Screen. Data for the sgs1 strain (AID 173);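 also: 0% = growth of vehicle-only control cultures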; settings: S. cerevisiae sgs1 mutant, hits give high values
Method in brief: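 A genetically defined yeast mutant is incubated with the test compound, and its growth is compared to that of the same strain given vehicle.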

[15] = NCI Yeast Anticancer Drug Screen. Data for the mlh1 rad18 strain (AID 175); settings: S. cerevisiae mlh1 rad18 strain growth inhibition, hits give high values
Method in brief: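 Steps: expose repair-defective yeast to compound; measure growth; express inhibition against vehicle-treated controls.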

[16] = NCI Yeast Anticancer Drug Screen. Data for the rad18 strain (AID 177); settings: S. cerevisiae rad18 mutant growth inhibition, hits give high values
Method in brief: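 Measured value is growth inhibition of a yeast strain bearing a DNA repair alteration, referenced to vehicle-treated cells.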

[17] = at 5.0 µM (retest, dose inferred, filed as 0.5)
[18] = at 50.0 µM (retest, dose inferred, filed as 5.0)

Measured: growth inhibition

CCCCCCCCNC(=O)C1=C(C)NC(C)=C(C(=O)NCCCCCCCC)C1
inactive: [1]; at 1.2 µM 0% | [1]; at 3.7 µM 1% | [1]; at 11.0 µM 3% | [1]; at 33.0 µM -4% | [1]; at 100.0 µM 3% | [2]; at 1.2 µM 2% | [2]; at 3.7 µM 3% | [2]; at 11.0 µM 1% | [2]; at 33.0 µM 0% | [2]; at 100.0 µM 3% | [3]; at 1.2 µM 0% | [3]; at 3.7 µM -1% | [3]; at 11.0 µM 2% | [3]; at 33.0 µM 11% | [3]; at 100.0 µM 25% | [4]; at 1.2 µM 0% | [4]; at 3.7 µM 0% | [4]; at 11.0 µM 1% | [4]; at 33.0 µM -13% | [4]; at 100.0 µM 4% | [5]; at 1.2 µM -4% | [5]; at 3.7 µM -13% | [5]; [17] 8% | [5]; at 11.0 µM -17% | [5]; at 33.0 µM -3% | [5]; [18] 6% | [5]; at 50.0 µM -29.5% | [5]; at 100.0 µM 4% | [6]; at 1.2 µM 0% | [6]; at 3.7 µM 2% | [6]; [17] -7% | [6]; at 11.0 µM 0% | [6]; at 33.0 µM -4% | [6]; [18] 14% | [6]; at 50.0 µM -5.25% | [6]; at 100.0 µM 7% | [7]; at 1.2 µM 1% | [7]; at 3.7 µM 0% | [7]; at 11.0 µM 2% | [7]; at 33.0 µM 4% | [7]; at 100.0 µM 11% | [8]; [17] -7% | [8]; [18] 4% | [8]; at 50.0 µM 0.45% | [9]; at 1.2 µM 4% | [9]; at 3.7 µM 2% | [9]; at 11.0 µM -1% | [9]; at 33.0 µM 0% | [9]; at 100.0 µM 2% | [10]; [17] 42% | [10]; [18] 2% | [10]; at 50.0 µM 35.4% | [11]; at 1.2 µM 0% | [11]; at 3.7 µM 0% | [11]; [17] 35% | [11]; at 11.0 µM 0% | [11]; at 33.0 µM 0% | [11]; [18] -4% | [11]; at 50.0 µM -6.55% | [11]; at 100.0 µM 2% | [12]; at 1.2 µM 1% | [12]; at 3.7 µM 1% | [12]; at 11.0 µM 0% | [12]; at 33.0 µM 1% | [12]; at 100.0 µM 2% | [13]; at 1.2 µM 0% | [13]; at 3.7 µM 2% | [13]; at 11.0 µM 0% | [13]; at 33.0 µM 2% | [13]; at 100.0 µM 8% | [14]; at 1.2 µM 2% | [14]; at 3.7 µM 3% | [14]; at 11.0 µM -3% | [14]; at 33.0 µM 3% | [14]; at 100.0 µM 14% | [15]; [17] 8% | [15]; [18] -5% | [15]; at 50.0 µM -23.8% | [16]; at 1.2 µM -1% | [16]; at 3.7 µM -2% | [16]; at 11.0 µM -4% | [16]; at 33.0 µM -8% | [16]; at 100.0 µM 2%

Cc1ccc(C2C(Cl)C(=O)N2n2cnc3ccccc3c2=O)cc1 (stereo unspecified)
inactive: [1]; at 1.2 µM 6% | [1]; at 3.7 µM 11% | [1]; at 11.0 µM 8% | [1]; at 33.0 µM 9% | [1]; at 100.0 µM -8% | [2]; at 1.2 µM 8% | [2]; at 3.7 µM 14% | [2]; at 11.0 µM 19% | [2]; at 33.0 µM 6% | [2]; at 100.0 µM 6% | [3]; at 1.2 µM -13% | [3]; at 3.7 µM -6% | [3]; at 11.0 µM -3% | [3]; at 33.0 µM 34% | [3]; at 100.0 µM 51% | [4]; at 1.2 µM -15% | [4]; at 3.7 µM -11% | [4]; at 11.0 µM -23% | [4]; at 33.0 µM -19% | [4]; at 100.0 µM -27% | [5]; at 1.2 µM -2% | [5]; at 3.7 µM 0% | [5]; [17] 14% | [5]; at 11.0 µM -6% | [5]; at 33.0 µM -6% | [5]; [18] -4% | [5]; at 50.0 µM -15.2% | [5]; at 100.0 µM -20% | [6]; at 1.2 µM -6% | [6]; at 3.7 µM -12% | [6]; [17] -16% | [6]; at 11.0 µM -10% | [6]; at 33.0 µM -11% | [6]; [18] 10% | [6]; at 50.0 µM 12.5% | [6]; at 100.0 µM -15% | [7]; at 1.2 µM -15% | [7]; at 3.7 µM -19% | [7]; at 11.0 µM -9% | [7]; at 33.0 µM -12% | [7]; at 100.0 µM -4% | [8]; [17] -4% | [8]; [18] 20% | [8]; at 50.0 µM -0.75% | [9]; at 1.2 µM -23% | [9]; at 3.7 µM -43% | [9]; at 11.0 µM -18% | [9]; at 33.0 µM -54% | [9]; at 100.0 µM -20% | [10]; [17] 4% | [10]; [18] 28% | [10]; at 50.0 µM 6.4% | [11]; at 1.2 µM -10% | [11]; at 3.7 µM -7% | [11]; [17] 33% | [11]; at 11.0 µM 3% | [11]; at 33.0 µM 46% | [11]; at 50.0 µM 68.6% | [11]; at 100.0 µM 62% | [12]; at 1.2 µM -15% | [12]; at 3.7 µM -19% | [12]; at 11.0 µM -18% | [12]; at 33.0 µM -23% | [12]; at 100.0 µM -8% | [13]; at 1.2 µM -39% | [13]; at 3.7 µM -39% | [13]; at 11.0 µM -41% | [13]; at 33.0 µM -34% | [13]; at 100.0 µM -4% | [14]; at 1.2 µM 11% | [14]; at 3.7 µM 17% | [14]; at 11.0 µM 11% | [14]; at 33.0 µM 22% | [14]; at 100.0 µM 30% | [15]; [17] -9% | [15]; [18] 6% | [15]; at 50.0 µM -11.2% | [16]; at 1.2 µM -1% | [16]; at 3.7 µM 6% | [16]; at 11.0 µM -1% | [16]; at 33.0 µM -7% | [16]; at 100.0 µM -5%
active: [11]; [18] 84%

From PubChem BioAssay (NCI)
